Source: PubChem BioAssay AID624256 (NMMLSC, 2012)
Screen size: about 360,000 compounds; about 3,700 (1%) were called active. Not shown: some 2% with an inconclusive outcome.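 The calls were made as follows: active = normalized GFP-positive differentiation at or above the plate's own cutoff, the solvent-only control mean plus 3 SD; inconclusive = no clear call, values can overlap the other calls; inactive = the rest.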 The list comes from a sample in which actives are over-represented; it also holds similar structures and randomly drawn compounds.

assay: induction of myeloid progenitor differentiation, primary screen, cell-based, flow cytometry, MLPCN library (AID 624256); details: ER-HoxA9 myeloid progenitors, lysozyme-GFP differentiation, at 10 µM; GFP+ MAC1+ double positive: measured here: differentiation confirmed by MAC1 staining, stronger effect = higher value; normalized GFP-positive differentiation: stronger effect = higher value;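 as to GFP+ MAC1+ double positive: cells exposed to compound for four days before flow analysis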;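 as to normalized GFP-positive differentiation: cells exposed to compound for four days before flow analysis; 0% = DMSO wells and 100% = fulvestrant positive control at 5 µM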

SMILES	GFP+ MAC1+ double positive	outcome	normalized GFP-positive differentiation
Cc1cc(C)nc(SCc2nnc(SCC(=O)OC3CCCCC3)o2)n1	1.3%	inactive	–
CCNC(=O)c1cc2c(c(-c3cccc(-c4cncnc4)c3)n1)[C@H](CCO)N(C(C)=O)C2	0.5%	inactive	–
COc1ccccc1CN1CCCC(N2CCN(c3ccc(F)cc3)CC2)C1 (stereo not given)	0.5%	inactive	–
Cc1cccn2c(=O)c(C=O)c(Nc3ccc(S(N)(=O)=O)cc3)nc12	0.8%	inactive	–
COc1ccc(-c2csc3ncnc(N4CCN(S(=O)(=O)c5ccccc5C#N)CC4)c23)cc1	1.7%	inactive	–
CC(=O)N(CCCN(C)C)c1nc2ccc(C)cc2s1	0.6%	–	33.5% (active)
CC(C)N(C(=O)[C@H]1C[C@H](CC(=O)NCCC2=CCCCC2)C(=O)N2CCc3c([nH]c4cc(CCC(=O)N(C)C)ccc34)[C@]12C)C(C)C	0.4%	inactive	–
CCCCc1c(-c2ccc(Br)cc2)ncn1CCc1ccccc1OC	2.9%	inactive	–
Cc1ccc(NC(=O)[C@H](Cc2ccccc2)NC(=O)CC[C@H]2O[C@@H](n3ccc(=O)[nH]c3=O)[C@H](O)[C@@H]2O)cc1C	0.8%	inactive	–
COC(=O)Cc1ccc(OC2(C)CCN(Cc3ccc4c(c3)OCCO4)C2)cc1 (stereo not given)	2.5%	inactive	–
O=C(NC1CCCCC1)C(c1cc2ccccc2o1)n1c(=O)c(-c2ccco2)nc2ccccc21 (stereo not given)	5.6%	inactive	–
Cn1cc(C2OC(=O)c3ccccc32)c2ccccc21 (stereo not given)	1.6%	inactive	–
CCOc1ccc(/C=C(/C#N)c2nnc(N3CCOCC3)n2-c2ccccc2)cc1OC	0.8%	inactive	–
OC(c1ccc(Cl)c(F)c1)c1ncc(-c2ccccc2Cl)[nH]1 (stereo not given)	1.3%	inactive	–
Cc1c(C(=O)OCC(=O)N(CCC#N)c2ccccc2)oc2c1ccc1ccccc12	5%	–	26.9% (active)
O=C1CCCCN1CCCC(=O)N1CCCC(Nc2ccc(F)cc2)C1 (stereo not given)	45%	–	233% (active)
Cc1ccc2nc(NC(=O)CSc3nc(=O)n(CCCN(C)C)c4c3CCC4)sc2c1	1.3%	inactive	–
COc1cc(C2CC(=O)c3cnc(NC(C)=O)nc3C2)cc(OC)c1OC (stereo not given)	0.9%	inactive	–
CCCNC(=O)C[C@@H]1CC[C@@H]2[C@H](COC[C@H](O)CN2C(=O)c2cc(Cl)cc(Cl)c2)O1	0.9%	inactive	–
CCCCOCCCNC(=O)C[C@@H]1C[C@@]2(C(=O)OC)CCCCC=C2N(CCC2=CCCCC2)C1=O	1.3%	inactive	–
COC(=O)[C@@]12C[C@@H](CC(=O)NCCCCc3ccccc3)C(=O)N(CCc3ccc(OC)c(OC)c3)C1=CCC(C)(C)C2	1.6%	inactive	–
O=C(O)c1ccccc1-c1cccc2nncn12	0.5%	inactive	–
COc1ccc(NC(=O)Nc2ccc3c(c2)C(=O)N([C@H](C)CO)C[C@H](C)[C@@H](CN(C)C(=O)Nc2ccc4c(c2)OCO4)O3)cc1	2.5%	inactive	–
CC(=O)Nc1cncc(-c2ccccc2CO)n1	0.4%	inactive	–
CC(C(=O)O)N1C(=O)c2cccc3cccc1c23 (stereo not given)	1.4%	inactive	–
Cc1ccc(NC(=O)c2ccc(S(=O)(=O)NCC3CCCO3)cc2)cc1C (stereo not given)	0.8%	inactive	–
CC(=O)N1Cc2cc(C(=O)NCc3cccc(F)c3)nc(-c3cccc(C4=CCCC4)c3)c2[C@H]1CCO	0.3%	inactive	–

SMILES	GFP+ MAC1+ double positive	outcome	normalized GFP-positive differentiation
Cc1cc(=O)oc2c3c(cc(OCC(=O)NCC(O)c4ccccc4)c12)OC(C)(C)CC3 (stereo not given)	7.8%	inactive	–
O=C(NCc1ccccc1)C(c1ccc(F)cc1)N1CCN(C(=O)C2CCCO2)CC1 (stereo not given)	0.2%	inactive	–
CCOc1ncccc1C(=O)NCCc1ccc(OC)cc1	0.2%	inactive	–
O=c1c2c(-c3ccccc3)ccnc2[nH]n1-c1ccccc1	0.5%	inactive	–
CSc1ccc(CN2CCC2(C)C(=O)NCc2ccccc2Br)cc1 (stereo not given)	0.7%	inactive	–
CCOC(=O)[C@]12CCC=C1N(Cc1ccco1)C(=O)[C@H](CC(=O)NCc1cccc(C(F)(F)F)c1)C2	1.6%	inactive	–
COc1ccc(CNC(=O)[C@H](Cc2c[nH]c3ccccc23)NC(C)=O)cc1OC	0.3%	inactive	–
O=C(Cc1cccs1)NCc1cccc(C(F)(F)F)c1	3.5%	–	341% (active)
COc1cccc(CNc2nc(NCc3cccs3)nc3ccsc23)c1	1.5%	inactive	–
CC12CCC(=O)C=C1CCC1C2C(O)CC2(C)C1CCC2(O)C(O)CO (stereo not given)	1.1%	inactive	–
O=C(CN1CCN(c2ccc(Cl)cc2)CC1)c1ccccc1	0.3%	inactive	–
Cc1ccc(NC(=O)C(C)OC(=O)C2CC3CCCC(C2)C3=O)cc1S(=O)(=O)N1CCOCC1 (stereo not given)	0.8%	inactive	–
COc1ccc(CNC(=O)C2(CC3CC(c4ccccc4)=NO3)CCN(C(=O)c3cccc(O)c3)CC2)cc1 (stereo not given)	1.8%	inactive	–
COc1ccc(C(c2nnnn2C2CCCC2)N2CCN(C/C=C/c3ccccc3)CC2)cc1 (stereo not given)	0.9%	inactive	–
Cc1scc(C(=O)NNC(=S)NCc2ccccc2)c1C	0.2%	inactive	–
COc1cc(OC)cc(C(=O)NCCCn2ccnc2)c1	0.7%	inactive	–
O=C(Nc1ccc(Cl)cc1)c1csc([C@H]2C[C@H](O)[C@@H](CO)O2)n1	0.4%	inactive	–
CCCCn1c(N)c(N(CCOC)C(=O)c2cccc(S(=O)(=O)N3CCCCC3)c2)c(=O)[nH]c1=O	0.5%	inactive	–
O[C@H]1C[C@H](c2ccc(Cl)cc2)N(Cc2cccs2)C[C@@H]1n1cc(C2CC2)nn1	3.6%	–	19.2% (active)
O=S(=O)(Nc1cc(Cl)ccc1N1CCOCC1)c1ccccc1Cl	0.3%	inactive	–
CCOC(=O)C(C(=O)c1ccccc1)C(c1ccccc1)c1nccc2ccccc12 (stereo not given)	0.2%	inactive	–
Cc1ccc2nc(NC(=O)C3CSC4(C)CCC(=O)N34)sc2c1 (stereo not given)	1.7%	inactive	–
COC(=O)[C@]12CCCCC=C1N(Cc1ccccc1)C(=O)[C@H](CC(=O)NCc1ccc(C)o1)C2	1.2%	inactive	–
CN(CCOc1ccccc1)C(=O)c1cc(-c2ccco2)nc2ccccc12	1.1%	inactive	–
O=C1Nc2ccccc2NC(c2ccc3c(c2)OCO3)=C1N(Cc1ccc(F)cc1)C(=O)c1ccco1	0.3%	inactive	–
CCOC(=O)[C@]12CCCC=C1N(CCC1=CCCCC1)C(=O)[C@H](CC(=O)NCCCOC)C2	2.8%	inactive	–
CCCCCCc1cc2cc(-c3nnc(-c4ccccc4)o3)c(=O)oc2cc1O	56.6%	–	197% (active)

SMILES	GFP+ MAC1+ double positive	outcome	normalized GFP-positive differentiation
C/C(=N\NC(=O)c1ccc(CSc2nc(C)cc(C)n2)cc1)C1CCCCC1	1.3%	–	21.9% (active)
CC(OC(=O)CCc1nc(=O)c2ccccc2n1C)C(=O)NCc1ccc2c(c1)OCO2 (stereo not given)	0.9%	inactive	–
COc1ccc(S(=O)(=O)NCCCCOc2ccc(Cl)cc2)cc1	0.7%	inactive	–
CC(NC(=O)c1cccc(S(=O)(=O)N2CCc3ccccc3C2)c1)c1ccco1 (stereo not given)	0.3%	inactive	–
CCOc1ccc(Cn2nnc(C(=O)Nc3ccc(OC)cc3OC)c2N)cc1	12.5%	–	38% (active)
CCS(=O)(=O)c1ccc(-c2cccc(NC(=O)c3ccc(Br)o3)c2)nn1	1.2%	–	11.8% (active)
COc1ccc(Sc2ccc(NC(=O)c3cccc(Cl)c3)cc2C#N)cc1	1.1%	inactive	–
O=C(/C=C/c1ccccc1[N+](=O)[O-])OCC(=O)N1CCCC1	0.4%	inactive	–
Nc1ccc(C(=O)Nc2ccccc2N)cc1	1.3%	–	21.2% (active)
Cc1ccc(S(=O)(=O)NCCSC(C)(C)C)cc1	5.2%	–	17.8% (active)
Cc1cc2nc3c(=O)n(Cc4ccccc4)c(=O)[nH]c3nc2cc1N	5%	–	282% (active)
COC(=O)C[n+]1cccc2ccccc21	1%	–	236% (active)
CCCCn1c(N)c(N(CCOC)C(=O)c2cccc(S(=O)(=O)N(C)c3ccccc3)c2)c(=O)[nH]c1=O	1.3%	–	16.7% (active)
COc1ccc(C(=O)C[n+]2ccc(C)cc2)cc1	0.2%	inactive	–
O=C(CCC(=O)Nc1ccccc1)N/N=C/c1ccccc1F	0.1%	inactive	–
Cc1ccc(S(=O)(=O)N2[C@@H](Cc3ccccc3)CO[C@H]2CC(=O)OCc2ccccc2)cc1	5.9%	inactive	–
O=C(Nc1cccc(-n2cnnn2)c1)c1cccnc1	2%	inactive	–
Cc1ccc(-c2ccnc3[nH]n(-c4ccccc4)c(=O)c23)cc1	0.4%	–	17.5% (active)
O=[N+]([O-])c1ccc(CN2CC(N3CC=CC3)CS2(=O)=O)cc1 (stereo not given)	0.8%	inactive	–
CN1C=CC=C/C1=C1\SC(=S)N(Cc2ccccc2)C1=O	0.2%	inactive	–
C=CCn1c(SCc2cccc(F)c2)nc2cc(C(=O)N3CCC(C(N)=O)CC3)ccc2c1=O	0.5%	inactive	–
CSc1ncccc1C(=O)Nc1ccc2c(c1)OCO2	1%	inactive	–
Cc1cc(C)cc(OCC(=O)NNC(=O)c2cc3ccccc3oc2=O)c1	0.7%	inactive	–
CSCCC(c1nnnn1Cc1ccccc1)N1CCN(C/C=C/c2ccccc2)CC1 (stereo not given)	1.1%	inactive	–
CCOC(=O)[C@]12CCCC=C1N(CCC1=CCCCC1)C(=O)[C@H](CC(=O)N1CCCCC1)C2	3%	inactive	–
COc1cc(/C=C2/C(=O)NN(c3ccc(F)cc3)C2=O)cc([N+](=O)[O-])c1O	0.5%	inactive	–
